An excerpt weighted towards active compounds, which were near 19% of everything screened.
ELG1 repair inh = qHTS screen for small molecules that inhibit ELG1-dependent DNA repair in human embryonic kidney (HEK293T) cells expressing luciferase-tagged ELG1; HEK293T ELG1-luciferase reporter, luminescence, 16 h; DNA damage induced by 5-fluorouridine; Potency, µM (series often up to 46.1 µM), for the others: at the highest dose activity change, negative = inhibition, usual class: inhibitors; 330,000 compounds, 2.3% hits; also: potency is read from the fitted curve at half-maximal effect; nearly all actives have a fitted effect of over 55% in size
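In this reporter screen, reduction of luminescence relative to DMSO vehicle indicated activity. Compounds and 5-fluorouridine were added together to 2,000 cells per well, incubated for 16 hr at 37 °C, then developed with ONE-Glo.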
DT40 TDP1 no CPT = qHTS for Inhibitors of human tyrosyl-DNA phosphodiesterase 1 (TDP1): qHTS in cells in absence of CPT. DT40 Tdp1-/- hTDP1 cells, no CPT, ATP luminescence, 48 h. Potency, µM (top dose mostly 46.2 µM), inactives show at the highest dose activity change, negative = growth inhibition, most hits filed as inhibitors. 420,000 compounds, 15% hits. AID 686978, 2013; also: potency is read from the fitted curve at half-maximal effect; nearly all actives have a fitted effect of over 55% in size
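Chicken DT40 Tdp1-/- cells complemented with human TDP1, screened without camptothecin (DMSO vehicle only), 400 cells/well. Compounds pin-transferred, cells incubated at 37 °C for at least 48 hr. Growth read as ATP-dependent luminescence (CellTiter-Glo, 30 min at RT).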
HT1080NT lethal = qHTS for induction of synthetic lethality in tumor cells producing 2HG: qHTS for the HT-1080-NT fibrosarcoma cell line; HT-1080-NT fibrosarcoma viability, CellTiter-Glo ATP luminescence, 48 h; Potency, µM (top dose mostly 46.1 µM), for the others: at the highest dose activity, negative = less viability, hits mostly cytotoxic; 360,000 compounds, 1.6% hits;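 also: NT is the 2HG producing partner of a matched IDH1 knockdown line; potency is read from the fitted curve at half-maximal effect; 0% = DMSO-treated cells and -100% = media-only wells without cells; nearly all actives have a fitted effect of over 55% in size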
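Luminescent CellTiter-Glo readout after 48 hours of compound exposure at 37 degrees C defined viability of HT-1080-NT cells. Activity was normalized to DMSO wells and cell-free media wells; concentration-response curves were fitted and assigned curve classes.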
IL1B secr inh = qHTS for Inhibitors of Inflammasome Signaling: IL-1-beta AlphaLISA Primary Screen | activity change, % at 57.5 µM | AID 743279, 2014 | THP-1 LPS/ATP IL-1B secretion, AlphaLISA, 16 h; hits give low values | 360,000 compounds, 4.7% hits; in the data active = activity change below about -50%; inconclusive = mostly about -30% to -49%
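THP-1 cells pretreated 1 hr with compounds (up to 57.5 uM final), then stimulated with LPS (250 ng/mL final) plus ATP (1.25 mM final); secreted IL-1B measured by AlphaLISA after 16 hr, decreased signal indicating inhibition.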
HT1080 IDH1KD tx = qHTS for induction of synthetic lethality in tumor cells producing 2HG: qHTS for the HT-1080-IDH1KD cell line; HT-1080 IDH1 knockdown viability, ATP luminescence, 48 h; 360,000 compounds, 2% hits; Potency, µM (highest dose often 46.1 µM), for inactives: at the highest dose activity, negative = toxicity, hits mostly cytotoxic;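 also: potency is read from the fitted curve at half-maximal effect; 0% = DMSO wells and -100% = cell-free medium wells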
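After a 2 h attachment period, IDH1KD HT-1080 cells took pin-transferred compound for 48 h at 37 °C; ATP-based luminescence after 10 min room-temperature reagent incubation reported viability.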
TDP1 cell CPT = qHTS for Inhibitors of human tyrosyl-DNA phosphodiesterase 1 (TDP1): qHTS in cells in presence of CPT; Potency, µM (series often up to 46.2 µM), inactives show top-dose activity change, negative = growth inhibition, actives largely listed as inhibitors; AID 686979, 2013; 420,000 compounds, 12% hits; chicken DT40 Tdp1-/-;hTDP1 cells + 20 nM CPT, ATP luminescence, 48 h; also: potency is read from the fitted curve at half-maximal effect; nearly all actives have a fitted effect of over 55% in size
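Cell growth measured by CellTiter-Glo luminescence after a minimum 48 h, 37 C compound exposure with 20 nM CPT in Tdp1-knockout DT40 cells stably expressing hTDP1, seeded 400/well; qHTS titration format.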
* hit, by the source's call; ? = inconclusive; nt = not tested or not shown. Unless noted, calls follow the shape of the dose curve; as a rule, active = well fitted curve in the direction sought with a large enough effect; inconclusive = small, poorly fitted or top-dose-only effect, or another doubt; inactive = no such curve, though single readings can be large; an effect the other way counts as inactive or inconclusive. Unless noted, % is scaled to controls: 0 for no effect and ±100 for the full control effect.

SMILES	ELG1 repair inh	DT40 TDP1 no CPT	HT1080NT lethal	IL1B secr inh	HT1080 IDH1KD tx	TDP1 cell CPT
COc1ccc(F)cc1CN1CCN(C(=O)c2ccc(S(=O)(=O)N3CCCCCC3)cc2)CC1	nt	?	3.9%	-0.8	0.2%	?
COc1ccc(NC(=O)c2ccc3c(=O)n4nc(Nc5cc(C)ccc5C)sc4nc3c2)cc1	nt	5.8µM*	nt	nt	nt	6.51µM*
COCCn1c(C)cc(C(=O)CSc2nc(C)nc3sc4c(c23)CCC4)c1C	nt	20.6µM*	-5.5%	22.1	-27.4%	16.4µM*
CN1CCc2c(sc3c2C(=O)NC(c2ccccc2)N3)C1 (stereo not drawn)	?	23.1µM*	7.9%	-5.9	13.5%	?
CCCCCCCCCCCCOC(=O)C[N+](C)(C)C	-16.2%	-13.2%	23.1%	nt	21.2%	6.1%
CCOc1ccc(N2CC(O)(c3ccc(F)cc3)[N+]3=C2CCCC3)cc1 (stereo not drawn)	7.0%	23.1µM*	-16.7%	-8.5	-3.3%	-14.3%
O=C(c1ccc2c(c1)CCN2S(=O)(=O)c1ccc(Cl)cc1)N1CCN(c2ccccc2F)CC1	nt	16.4µM*	nt	nt	nt	20.6µM*
CCN(CC)CC(=O)N1c2ccccc2Sc2ccc(Cl)cc21	-7.6%	-25.0%	3.5%	-13.8	3.1%	-10.9%
COc1ccc(C(=O)N2CC(=O)Nc3ccc(C)cc3C2c2ccc(F)cc2)c(OC)c1 (stereo not drawn)	nt	?	nt	nt	nt	20.6µM*
CCCc1ccc(OCc2ccc(C(=O)NN)o2)c(OC)c1	?	23.1µM*	?	25.8	-17.9%	5.7%
CCCCOc1ccc(CNC(=O)Cc2ccc(NC(=O)N3CCCCc4ccccc43)cc2)cc1	nt	16.4µM*	nt	nt	nt	14.6µM*
CCCn1nc(NC(=O)c2cccs2)c2cc3cc(OC)ccc3nc21	?	11.6µM*	0.3%	-17.9	-1.2%	13µM*
CCOc1ccc2[nH]c(O)c(NC(C)=O)c2c1	5.9%	5.9%	2.9%	14.0	-4.6%	-1.6%
Oc1ccccc1-c1cnc2cccnn12	nt	?	7.2%	27.7	0.8%	16.4µM*
Cc1ccccc1-c1cc(C(=O)NCc2ccco2)nn1CC1CC(c2cccc([N+](=O)[O-])c2)=NO1 (stereo not drawn)	?	?	-3.6%	-26.2	-7.3%	16.4µM*
CC(=C\c1ccccc1)/C=C1/SC(=S)N(CC(=O)O)C1=O	nt	-14.0%	nt	nt	nt	4.0%
Cc1ccc(C(=O)OC(C)C(=O)NC2CCCCC2C)cc1S(=O)(=O)N1CCCCC1 (stereo not drawn)	?	?	12.5%	23.3	-0.5%	18.4µM*
CCN(CC)c1ccc(NC(=O)CSc2n[nH]c(-c3ccco3)n2)cc1	5.5%	23.1µM*	0.1%	6.7	1.7%	?
CCOC(=O)c1c(NC(=O)COc2cccc(C(F)(F)F)c2)sc2c1CCCCC2	nt	-7.6%	nt	nt	nt	-11.0%
O=C(C1CC1)N1CCc2cc(Br)cc(S(=O)(=O)Nc3ccc(F)c(F)c3)c21	nt	23.1µM*	nt	nt	nt	23.1µM*
CCCc1cc(=O)n2nc(N3CCC(C(=O)N4CCN(c5ccc(OC)cc5)CC4)CC3)sc2n1	-5.6%	5.8µM*	?	16.9	13µM*	2.59µM*
CS(=O)(=O)N(CC(=O)N1CCCCCC1)Cc1ccc(Cl)cc1	5.8%	-23.5%	5.1%	-3.3	4.0%	?
CCn1c(CCCOc2ccc(Cl)cc2Cl)nnc1SCC(=O)Nc1cc(F)ccc1C	?	?	?	-59.4*	?	?
Cc1ccc(N(CC(=O)NCc2ccco2)C(=O)CCC(=O)Nc2nccs2)cc1C	-23.1%	-24.1%	-1.8%	-8.2	-12.6%	-13.6%
CCOCCCNC(=O)/C(C#N)=C/c1ccc(Cl)c([N+](=O)[O-])c1	?	7.31µM*	23.1µM*	-28.6	32.6µM*	2.59µM*
SMILES	ELG1 repair inh	DT40 TDP1 no CPT	HT1080NT lethal	IL1B secr inh	HT1080 IDH1KD tx	TDP1 cell CPT
Cc1ccc(C(=O)N(CN2CCCC2=O)c2ccc(F)cc2)cc1C	-4.6%	25.9µM*	22.8%	77.0	0.0%	?
C[C@H](CO)N1C[C@H](C)[C@H](CN(C)C(=O)Nc2ccc(F)cc2)OCc2ccccc2-c2c(n(C)c3ccccc23)C1=O	nt	13µM*	-18.1%	26.2	-18.8%	14.6µM*
Nc1ccc2ncccc2c1	?	-12.7%	3.8%	2.9	-0.9%	-16.9%
CSc1ccc(S(=O)(=O)NCC(=O)OCC(=O)NCc2cccs2)cc1[N+](=O)[O-]	6.9%	-19.3%	-0.3%	-66.5*	4.7%	-5.8%
Cc1ccc(C(=O)OC/C(O)=C(\C#N)c2nc3ccccc3[nH]2)cc1S(=O)(=O)N1CCOCC1	?	7.31µM*	-3.0%	0.0	-11.4%	5.8µM*
CCOC(=O)N1CCN(S(=O)(=O)c2ccc(C(=O)N(CCN(C)C)c3nc4ccc(Cl)cc4s3)cc2)CC1	?	-1.7%	-10.9%	-21.2	-25.3%	-22.6%
CC(=O)c1cccc(OCC(O)CNCCc2ccc(Cl)cc2)c1 (stereo not drawn)	0.2%	-14.7%	-0.8%	?	-23.0%	?
CN1CCN(S(=O)(=O)c2ccc(Cl)cc2)CC1	-20.7%	-2.8%	4.7%	0.7	7.3%	13.6%
CCCCCC(=O)Cc1cc(O)cc(O)c1C(=O)Oc1cc(CC(=O)CCCCC)c(C(=O)O)c(OC)c1	nt	4.5%	nt	nt	nt	-7.5%
O=[N+]([O-])c1ccc(OCCn2cnc3ccccc32)cc1	-3.5%	?	-17.0%	0.0	-11.0%	-14.0%
Cc1ccc(S(=O)(=O)NC(=O)C2(C)CCN2C(=O)CCc2ccc(Cl)cc2Cl)cc1 (stereo not drawn)	nt	-6.2%	9.3%	15.5	0.5%	-14.0%
O=C(NCCc1ccc(Cl)cc1)c1cccn1-c1nnc(N2CCCC2)s1	nt	?	nt	nt	nt	23.1µM*
CCOc1ccccc1C(=O)N(CN1CCCC1=O)c1ccc(C)c(Cl)c1	2.1%	3.66µM*	15.1%	24.9	0.1%	3.66µM*
O=C(CN1C2=NCCN2c2ccccc21)c1ccc(Br)s1	-20.8%	?	-2.4%	-18.4	2.3%	18.4µM*

High-throughput results: PubChem, National Center for Advancing Translational Sciences (NCATS)
